Compound activity as filed in PubChem.
These entries were drawn from the full list.
aSyn UTR act – Activators working through SNCA 5'UTR binding (MLPCN); alpha-synuclein 5'UTR reporter, activators screen; activity score, % (tested at 7.5 µM), hits read low; hit rate 7.1% among 300,000; in the data active means activity score below about -60%
Starred values were filed as active, the others as inactive.

SMILES | aSyn UTR act
COc1cccc2cc(C(=O)NCc3ccccn3)c(=O)oc12 | -164*
COc1cccc(Cn2c(N)c(C#N)c3nc4ccccc4nc32)c1OC | 53
Cc1ccc2[nH]c3c(c2c1)CCc1cn[nH]c1-3 | -62*
COc1cc(/C=C2\SC(N)=NC2=O)cc(OC)c1 | -64*
Cc1occc1C(=O)N/N=C/c1ccccn1 | -84*
CC1CCCN(c2nc3ccsc3c(=O)s2)C1 (stereo not drawn) | -148*
COc1ccc(-c2cc(=O)n(-c3nc4ccccc4[nH]3)[nH]2)cc1 | -68*
C/C(=N\Nc1nc2ccccc2[nH]1)c1ccc(N2CCOCC2)cc1 | -163*
CCc1ccc2nc3sc(C(=O)O)cc3cc2c1 | -81*
C/C(=N\Nc1ccc(F)cc1F)c1ccc(N2CCOCC2)cc1 | -96*
COc1ccccc1-c1nc(COc2ccc(Cl)cc2Cl)no1 | -204*
CCCn1c(=O)c(C(=O)N/N=C/c2ccccc2F)c(O)c2ccccc21 | -95*
O=[N+]([O-])c1cc(/C=N\Nc2nc(-c3ccccc3)cs2)ccc1O | -67*
CC(C)OC(=O)CC12CN(C)CC(CC(=O)OC(C)C)(CN(C)C1)C2=O | -98*
COc1cccc(CNc2ccc3c(c2)CCC3)c1 | -167*
COc1ccc(-c2csc(NCc3ccco3)n2)cc1C | -195*
COc1ccc(N(C)C(=O)c2ccc3c(Cl)c4c(nc3c2)CCCC4)c(OC)c1 | -88*
Nc1cc2c(cc1O)CCCC2 | -91*
O=C(N/N=C/c1cccs1)c1c[nH]c2ccccc12 | -158*
O=C(Nc1ccc(N2CCOCC2)c(Cl)c1)c1ccco1 | -69*
O=C(Nc1ccc2ccccc2c1)c1cccnc1 | -161*
Cc1cc(C)c2c(N)c(C(=O)Nc3ccc([N+](=O)[O-])cc3)sc2n1 | -144*
O=C(Nc1ccc(CN2CCOCC2)cc1)c1ccc(-c2cccc(Cl)c2)o1 | -83*
COc1ccc2cc(/C(C)=N/NC(=O)C3CC3)ccc2c1 | -135*
Fc1ccccc1Nc1n[nH]c(=S)s1 | -64*
SMILES | aSyn UTR act
O=C(OCC(F)(F)F)c1cccc(COc2ccc3ccccc3c2)c1 | 107
C=CCc1cccc2cc(C(=O)Nc3ccc(F)cc3)c(=O)oc12 | -128*
O=C(COc1ccccc1N1C(=O)c2ccccc2C1=O)c1ccc(Cl)cc1 | -87*
Brc1ccc(-c2csc(N3CCC(c4ccccc4)C3)n2)cc1 (stereo not drawn) | -86*
Cc1ccc(/C=N/NC(=O)NC23CC4CC(CC(C4)C2)C3)o1 | -83*
COC(=O)c1ccc(COc2ccc(/C=N/N3CCN(C)CC3)cc2)cc1 | -127*
Oc1cccc2c3c(oc12)CCCC3 | 52
O=C(NC1CCCC1)c1cc(-c2cccc(Cl)c2)on1 | -186*
O=C(/C=C/c1ccccc1)Nc1ccc(N2CCCCC2)cc1 | -196*
CCOC(=O)c1ccc(NC(=O)CC2SCCNC2=O)cc1 (stereo not drawn) | -81*
O=C(Cn1cnc2ccccc2c1=O)c1ccc(Cl)cc1 | -90*
O=C(Nc1ccccc1F)c1ccc(CSc2ccccc2)o1 | -70*
O=C(/C=C/Nc1ccc(F)c(F)c1)c1ccc(Br)cc1 | -192*
CCn1cc(SCC(=O)N2CCOCC2)c2ccccc21 | -114*
CCOC(=O)C(C)n1cnc2c(cnn2-c2ccc(Cl)cc2)c1=O (stereo not drawn) | -135*
COc1ccc(C2=C/C(=C\c3ccccc3OC(C)=O)C(=O)O2)cc1 | -79*
COc1ccc2nc(Nc3nc(CSc4nc5ccccc5[nH]4)cc(=O)[nH]3)nc(C)c2c1 | 103
CC(C)Cc1nnc(NC(=O)c2cc3c(s2)CCC3)s1 | -207*
Nc1ccc(-c2nc3ncccc3o2)c(O)c1 | -176*
CC(C)(C)c1ccc(OCc2nc(-c3ccccn3)no2)c(Br)c1 | -190*
CCNC(=S)Nc1ccc(-c2nc3ccccc3[nH]2)cc1 | -161*
COc1ncccc1-c1nnn(-c2ccccc2Br)n1 | -88*
Cc1ccc(-n2cnc3sc(C)c(C)c3c2=O)cc1 | -98*
CCc1ccc(-c2nc(C(N)=O)c3[nH]c(=O)n(-c4ccccc4OC)c3n2)cc1 | 82
COC(=O)c1[nH]c2ccc(F)cc2c1NS(=O)(=O)c1ccc(OC)cc1 | 100
SMILES | aSyn UTR act
O=C(Nc1ccc([N+](=O)[O-])cc1)c1ccc(Cn2cc([N+](=O)[O-])cn2)cc1 | 79
Cc1ccc(Nc2n[nH]c(C)c2[N+](=O)[O-])cc1 | -221*
O=C(CCCc1c[nH]c2ccccc12)N1CCCCCC1 | -73*
O=[N+]([O-])c1cccc2ccc(/C=C/c3ccc(F)cc3)nc12 | -291*
C/C(=N/NC(=O)c1ccoc1C)c1ccc(NC(=O)C2CCCC2)cc1 | -121*
O=C(Nc1ccc2c(c1)OCCO2)c1ccc(Br)o1 | -114*
CCOc1cccc2cc(-c3csc(NC(=O)CCC(=O)NCCN4CCCCC4C)n3)c(=O)oc12 (stereo not drawn) | -135*
C/C(=N\NC(=O)c1cccc(C)c1O)c1ccc(NC(=O)Cc2ccccc2)cc1 | -74*
C/C(=N/NC(=O)c1ccc(C)s1)c1cccnc1 | -70*
O=C(Nc1ccc(Cl)cn1)c1cc2c(s1)-c1ccccc1OC2 | -111*
CC(=O)c1cnc2cc(-c3ccccc3)nn2c1C | -167*
COc1cc2[nH]c3ccccc3c2cc1C | -65*
COc1ccc(Br)cc1/C=C/C(=O)Nc1ccc(C)cc1 | -86*
CCn1c(Cn2nnc(-c3ccccc3)n2)nnc1SCC(=O)Nc1ccc(C(C)=O)cc1 | -92*
COC(=O)CCCNC(=O)c1ccc2oc(CCCc3ccccc3)nc2c1 | -62*
Cc1cccc(C(=O)N[C@H](C(=O)Nc2nc3ccccc3[nH]2)C(C)C)c1 | 96
Cc1cc(C)n(C(=O)c2cc3sccc3[nH]2)n1 | -82*
Cc1ccsc1/C=N/Nc1nc(Cl)c(Cl)cc1Cl | -162*
O=C(CSc1ccc(-c2ccccn2)nn1)c1ccccc1 | -97*
COc1ccc(OC)c(C(=O)Cn2nnc(-c3ccc(N4CCOCC4)cc3)n2)c1 | -135*
Cc1ccc(OCn2c(=O)sc3ccccc32)cc1 | -158*
N=c1c2ccccc2nnn1-c1ccc(C(F)(F)F)cc1 | -147*
Cc1ccsc1/C=N/Nc1ccc(F)cc1F | -176*
O=[N+]([O-])c1ccc(N/N=C/c2cccc(O)c2O)cc1 | -170*
O=[N+]([O-])c1ccc(N/N=C/c2cccc(O)c2)cc1 | -171*
SMILES | aSyn UTR act
COc1ccc(N2CCN(c3cnc4ccccc4n3)CC2)cc1 | -101*
OC(CNc1ncnc2sccc12)c1ccccc1 (stereo not drawn) | -97*
O=C(Nc1cc(F)c(Br)cc1F)c1ccc(Cl)cc1 | -152*
Cc1ccc(CSc2nccc(-c3c(C)nc4ccccn34)n2)cc1 | -70*
O=C(O)c1ccc(Nc2nc(-c3cccnc3)cs2)cc1 | -88*
CCN(C(=O)c1cc2cc3ccc(C)cc3nc2o1)c1ccc(OC)cc1 | -307*
O=C(c1cc2ccccc2oc1=O)N(Cc1ccccc1)C1CCS(=O)(=O)C1 (stereo not drawn) | -88*
Cc1nnc2sc(-c3ccc(N(C)C)cc3)nn2c1=O | -76*
O=C(NC1CCCCC1)c1ccc(-c2ccccc2[N+](=O)[O-])o1 | -83*
O=[N+]([O-])c1nn(-c2ccc3c(c2)OCCO3)n(O)c1=NC1CCCC1 | -108*
Cn1nccc1C(=O)Nc1ccc2c(c1)OCO2 | -115*
Fc1cccc2sc(N3CCCC3)nc12 | -79*
CC(C)CNC(=O)c1cc(-c2ccco2)on1 | -137*
COc1cccc2sc3ccc(C#Cc4ccc(N)cc4)cc3c(=O)c12 | -111*
CN(C)c1ccc(/C=N/NC(=O)c2ccn(C)n2)cc1 | -115*
COc1ccc(-c2cc(C(=O)Nc3cc(Cl)ccc3O)no2)cc1 | -156*
c1ccc2nc(-c3ccc(-n4ccnc4)cc3)ccc2c1 | -224*
CSc1nc2ccc(NC(=O)CSc3nnc(N)s3)cc2s1 | -119*
Cc1ccc(C(=O)N/N=C/c2ccc([N+](=O)[O-])s2)cc1 | 108
COc1ccc(CNc2nc3nc(C)c(Cl)c(C)n3n2)cc1 | -65*
Cc1ccc(C(=O)Cn2c(-c3ccccc3)noc2=O)cc1 | -100*
COc1cc(OC)c(C(=O)Nc2cccc(C(C)=O)c2)cc1OC | -78*
